Screening data deposited in PubChem BioAssay by National Center for Advancing Translational Sciences (NCATS).
SKOV3 invasion: Primary qHTS assay for Inhibitors of ovarian cancer metastasis using an organotypic tumor microenvironment (TME) model. actives 0.1% (n = 46,000). SKOV3ip1-GFP adhesion/invasion on 3D omental model, fluorescence. Potency, µM (titrated, usually from 45.8 µM), hits mostly inhibitors; further: nearly all actives have a fitted effect of over 65% in size
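Adhesion/invasion was scored as fixed GFP-labeled SKOV3ip1 cell counts (488/509 nm), normalized to DMSO and tomatine controls. Cancer cells in serum-free medium, with four compound doses (0.36-46 umol/L), sat 2 hr at RT then 16 hr at 37 C on a 48 hr fibroblast/mesothelial/ECM culture.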
NTMT1 inh: Primary qHTS for Inhibitors of N-terminal methyltransferase 1 (NTMT1): MTaseGlo Assay; N-terminal Xaa-Pro-Lys N-methyltransferase 1 (Homo sapiens), Q9BV86; NTMT1 MTase-Glo SAH luminescence, purified enzyme; Potency, µM (doses to about 114 µM), actives largely listed as inhibitors; actives 2.5% (n = 59,000); AID 1645870, 2021; further: nearly all actives have a fitted effect of over 65% in size
Target sequence (Q9BV86 whole entry, looked up): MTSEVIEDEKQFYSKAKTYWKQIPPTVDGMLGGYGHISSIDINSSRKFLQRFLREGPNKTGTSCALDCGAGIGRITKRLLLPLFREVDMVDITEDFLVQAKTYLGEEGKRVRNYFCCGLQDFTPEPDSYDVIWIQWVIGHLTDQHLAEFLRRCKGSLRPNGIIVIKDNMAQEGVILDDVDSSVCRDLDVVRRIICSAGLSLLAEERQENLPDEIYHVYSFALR
GALC G270D act: A Novel Cell-Based Assay to Identify Small Molecules for B -Galactocerebrosidase | P54803 | 145M-Twi-hGALC-G270D cells (Twitcher mouse brain line with human GALC G270D), HMU-beta-Gal fluorescence, 48 h | Potency, µM (top dose mostly 57.5 µM), hits mostly activators | actives 0.1% (n = 45,000); further: nearly all actives have a fitted effect of over 65% in size
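Mutant human GALC (G270D), stably expressed in a Twitcher mouse brain cell line lacking endogenous GALC, is measured in live-treated cells via 6-hexadecanoylamino-4-methylumbelliferyl-β-galactoside hydrolysis (0.1 mM final, pH 5.2) with fluorescent detection.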
p53null 32C tox: qHTS Screen for Compounds that Selectively Target Cancer Cells with p53 Mutations: Cytotoxicity of p53 Null Cells at the Permissive Temperature | H1299-neo p53 null cells, ATP luminescence, 24 h, 32C | Potency, µM (top dose mostly 46.1 µM), usual class: cytotoxic | actives 0.62% (n = 55,000); further: nearly all actives have a fitted effect of over 55% in size
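Overnight 37C seeding (600 cells/well) of H1299-neo preceded a 24 hr, 32C exposure to compounds up to 46 uM. ATP levels, read by luminescence after 20 min at RT, indicated surviving cells.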
GPR32 ag: qHTS for Agonists of Human Resolvin D1 Receptor DRV1 | actives 2.5% (n = 48,000) | CHO-K1 GPR32 beta-arrestin PathHunter luminescence, 90 min; zero percent set by DMSO-only wells | Probable G-protein coupled receptor 32 (Homo sapiens), O75388 | activation, % at 76.9 µM;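 active means activation of at least 60% and not above a set upper limit, about 1 call in 100 departs from these limits; inconclusive means activation of 40% to 60%, or above that upper limit; inactive means activation under 40%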
Target sequence (O75388 whole entry, looked up): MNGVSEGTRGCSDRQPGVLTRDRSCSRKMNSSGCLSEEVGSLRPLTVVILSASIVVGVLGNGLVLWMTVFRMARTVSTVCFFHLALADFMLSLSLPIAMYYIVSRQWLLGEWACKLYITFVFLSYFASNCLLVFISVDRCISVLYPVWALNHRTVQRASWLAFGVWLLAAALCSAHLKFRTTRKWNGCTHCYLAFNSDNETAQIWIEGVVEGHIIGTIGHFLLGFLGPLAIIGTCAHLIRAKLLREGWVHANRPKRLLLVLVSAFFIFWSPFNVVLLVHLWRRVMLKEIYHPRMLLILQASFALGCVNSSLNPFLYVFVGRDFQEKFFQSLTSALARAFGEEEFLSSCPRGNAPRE
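Beta-arrestin recruitment read-out: luminescence from complemented beta-Gal in CHO-K1 GPR32 PathHunter cells, measured 1 h after detection reagent at ambient temperature following 90 min compound exposure at 37 °C; DMSO served as basal (EC0) control.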
p53null 39C kill: qHTS Screen for Compounds that Selectively Target Cancer Cells with p53 Mutations: Cytotoxicity of p53 Null Cells at the Nonpermissive Temperature. H1299 p53-null (neo) cells, 39C, ATPlite viability, 24 h. Potency, µM (top dose mostly 46.1 µM), usual class: cytotoxic. actives 0.97% (n = 55,000); further: nearly all actives have a fitted effect of over 50% in size
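Following overnight plating at 37C (600 cells/well), H1299-neo or H1299-p53A138V cells are dosed up to 46 uM. Incubation lasts 24 hr at 39C before ATP detection.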
Of the large screens only hits and unclear results are named; the others gave an inactive call; ! = not active in a repeat. Compounds with a hit are over-represented: about 4% of the library has one in this group of screens. Unless noted, the call rests on the fitted dose curve; in most records, active means well fitted curve in the direction sought with a large enough effect; inconclusive means small, poorly fitted or top-dose-only effect, or another doubt; inactive means no such curve, though single readings can be large; an effect the other way counts as inactive or inconclusive.

COc1cnc(-c2ccccc2C(C)C)nc1NCc1ccc(-c2cccnc2)cc1	none (no result: SKOV3 invasion, GALC G270D act, p53null 32C tox, GPR32 ag, p53null 39C kill)
Cc1ccc(-c2nn3c(C)nnc3s2)cc1NCc1ccc(-c2cccc(Cl)c2)o1	none (no result: SKOV3 invasion, GALC G270D act, p53null 32C tox, GPR32 ag, p53null 39C kill)
O=C(CSc1ncc(CO)n1Cc1ccccc1)Nc1nc2ccccc2s1	GPR32 ag 60
O=C(Cn1nc(N2CCN(c3ccccc3)CC2)ccc1=O)NCc1cccc(Cl)c1	GPR32 ag 121
O=C(Nc1ccccc1F)c1ccc(Cn2nc(N3CCN(c4ccccc4)CC3)ccc2=O)o1	GPR32 ag 90
Cc1ccc(CNC(=O)Cn2nc(N3CCN(c4ccccc4)CC3)ccc2=O)cc1	none
O=C(CSc1ncc(CO)n1Cc1ccccc1)Nc1ccc(C(F)(F)F)cc1	GPR32 ag 118
O=C(Nc1cccc(Cl)c1)c1cc(-c2ccc3c(c2)OCCO3)on1	NTMT1 inh inconclusive, p53null 32C tox inconclusive, p53null 39C kill inconclusive
Cc1cccc(NC(=O)c2cc(-c3ccc4c(c3)OCCO4)on2)c1	NTMT1 inh inconclusive, p53null 32C tox 1.3µM, p53null 39C kill 1.3µM
COc1cccc(-c2nnc(-c3ccc(C)o3)o2)c1	p53null 32C tox 13µM, p53null 39C kill 13µM (no result: SKOV3 invasion, NTMT1 inh, GALC G270D act, GPR32 ag)
CN1CCC(Nc2ncc3ncnc(Nc4ccc(F)c(Cl)c4)c3n2)CC1	NTMT1 inh 45µM (no result: SKOV3 invasion, p53null 32C tox, p53null 39C kill)
O=[S+]([O-])(Nc1ccc(C2CCNCC2)cc1)c1ccc(NCc2ccc(Br)cc2O)cc1	NTMT1 inh 50µM (no result: SKOV3 invasion, GALC G270D act, p53null 32C tox, GPR32 ag, p53null 39C kill)
O=C(Nc1cccc(C(F)(F)F)c1)c1cc(-c2ccc3c(c2)OCCO3)on1	SKOV3 invasion inconclusive, GPR32 ag 94, p53null 39C kill inconclusive
O=C(NCc1ccc(Cl)cc1Cl)c1cccc(N2CCCS2(=O)=O)c1	NTMT1 inh inconclusive, GPR32 ag 62
CN[C@@H](C)C(=O)N[C@H]1CCCC[C@H]2CC[C@@H](C(=O)N[C@@H](c3ccccc3)c3cn(CCCCc4ccc(CCCCn5cc([C@@H](NC(=O)[C@@H]6CC[C@@H]7CCCC[C@H](NC(=O)[C@H](C)NC)C(=O)N76)c6ccccc6)nn5)cc4)nn3)N2C1=O	NTMT1 inh 28µM! (no result: GALC G270D act, p53null 32C tox, GPR32 ag, p53null 39C kill)
COc1ccccc1CNC(=O)c1cccc(N2CCCS2(=O)=O)c1	none
CN1CCC(Nc2nc(Nc3ccc(Oc4ccccc4)cc3)c3c(=O)[nH]cc(Br)c3n2)CC1	none (no result: SKOV3 invasion, GALC G270D act, p53null 32C tox, GPR32 ag, p53null 39C kill)
COc1ccc(-c2ccc3c(N4CCOCC4C)nc(N4CCOCC4C)nc3n2)cc1CO (stereo unspecified)	none (no result: SKOV3 invasion, GALC G270D act, p53null 32C tox, GPR32 ag, p53null 39C kill)
Cc1ccc(Cn2c(CO)cnc2SCC(=O)NCc2ccccc2Cl)cc1	p53null 39C kill inconclusive (no result: NTMT1 inh, GALC G270D act)
Clc1ccc(CN[C@H]2CCN(c3ncc(Br)cn3)C2)c(Cl)c1	none (no result: SKOV3 invasion, GALC G270D act, p53null 32C tox, GPR32 ag, p53null 39C kill)
COc1cc(OC)cc(C(=O)Nc2ccc(Cl)c(-c3nc4ccc(N(C)C)cc4[nH]3)c2)c1	none (no result: SKOV3 invasion, GALC G270D act, p53null 32C tox, GPR32 ag, p53null 39C kill)
Cc1ccc(S(=O)(=O)Nc2ccc(C(=O)Nc3nc(-c4ccccc4)cs3)c(Cl)c2)cc1	none (no result: SKOV3 invasion, GALC G270D act, p53null 32C tox, GPR32 ag, p53null 39C kill)
CSc1ccc(CNC(=O)Cn2nc(N3CCN(c4ccccc4)CC3)ccc2=O)cc1	NTMT1 inh inconclusive, GPR32 ag 95, p53null 39C kill inconclusive
Cc1ccc(Nc2nc(N)nc(CSc3nc4ccccc4s3)n2)cc1	GPR32 ag 83, p53null 39C kill inconclusive
O=S(c1cc(Cl)cc(Cl)c1O)c1cc(Cl)cc(Cl)c1O	none (no result: SKOV3 invasion, p53null 32C tox, p53null 39C kill)
Oc1c(Cl)cc(Cl)cc1Sc1cc(Cl)cc(Cl)c1O	NTMT1 inh inconclusive, GPR32 ag 80 (no result: SKOV3 invasion, p53null 32C tox, p53null 39C kill)
CC(C)(CO)n1cc(C(=O)c2cncc(NC(=O)Cc3ccc(Cl)cn3)c2)c2cnc(N)nc21	none (no result: SKOV3 invasion, GALC G270D act, p53null 32C tox, GPR32 ag, p53null 39C kill)
